# The panel holds about 83,000 compounds, 20% with a hit somewhere; the sample as a whole holds those more often.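 In brief: 96-well plates, 48 h treatment, single concentration, percent growth endpoint.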 A number with no mark means an inactive call. Active and inactive are the calls of the source. Rule for the calls: active = growth percent below 10; inactive = the rest.
# Tested on: NCI-H460 lung
# Assay: NCI-60 one-dose screen, 48 h (100 = growth as untreated, 0 = no growth, -100 = all killed)
# Settings: 10 µM unless noted
row,Structure (SMILES),growth
1,O=C(Nc1ccc2ncnc(Nc3cccc(C(F)(F)F)c3)c2c1)c1cccs1,22.5%
2,O=C1[C@@H](OS(=O)(=O)CC(F)(F)F)[C@H](c2ccc(F)cn2)N1c1cc2c3ccccc3ccc2c2ccccc12,104%
3,COc1cc2cc(c1Cl)N(C)C(=O)C[C@H](OC(=O)[C@H](C)N(C)C(=O)CCS)C[C@]1(C)O[C@H]1[C@H](C)[C@@H]1C[C@@](O)(NC(=O)O1)[C@H](OC)/C=C/C=C(\C)C2,7.39% (active)
4,COc1cc(/C=C/C(=O)c2cccs2)ccc1OCc1ccc(Cl)nc1,83.6%
5,COc1cc(/C=C/C(=O)/C=C/c2cc3ccc(Cl)cc3[nH]c2=O)ccc1O,53.3%
6,COc1ccc(/C=C/C(=O)/C=C(/C=C/c2ccc(OC)c(OC)c2)OB(F)F)cc1OC,21.8%
7,COc1cc(/C=C/C(=O)/C=C/c2cc3ccc(Cl)cc3n(Cc3ccccc3)c2=O)ccc1O,-29.1% (active)
8,C=C(C)[C@@H]1CC[C@]2(C(=O)OCCCC[P+](c3ccccc3)(c3ccccc3)c3ccccc3)CC[C@]3(C)[C@H](CC[C@@H]4[C@@]5(C)CC[C@H](OC(=O)C(Cl)Cl)C(C)(C)[C@@H]5CC[C@]43C)[C@@H]12,-41.1% (active)
9,COc1ccc(C(=S)c2cc(OC)c(OC)c(OC)c2)cc1OC(=O)CCl,7.23% (active)
10,CNCc1cccc2c1OCCOCCOCCN(CCN1CCOCC1)S(=O)(=O)c1ccc(cc1)-c1cnc(N)c(n1)C(=O)N2,30.7%
11,COc1ccc2[nH]c(=O)c(/C=C/C(=O)/C=C/c3ccc(O)c(OC)c3)cc2c1,20.1%
12,Fc1ccc(N/N=C/c2ccc(-n3cccn3)cc2)cc1,106%
13,COc1cc(F)c(-c2nc3c(C)cccc3n2Cc2c(F)cccc2F)c(F)c1,77.8%
14,Cc1nc(C)c(C)nc1C,109%
15,Oc1ccc(CNNc2ccnc3c(O)cccc23)c2cccnc12,12.3%
16,N#Cc1ccc(N2Cc3cc(Cl)ccc3OC3=C2C(=O)N(Cc2ccccc2)C3=O)cc1,34.7%
17,CC(=O)OCC1SC(OC(C)=O)C(NC(=O)/C=C/CCl)C(OC(C)=O)C1OC(C)=O (stereo not drawn),102%

row,Structure (SMILES),growth
1,S=C(Nc1ccccc1)c1ccccn1,100%
2,COc1cc(C(C)c2ccc3c(ccn3C)c2)cc(OC)c1OC (stereo not drawn),2.89% (active)
3,COc1cc(C2=NN(C(C)=O)C(c3cccc(Nc4ccnc5cc(C(F)(F)F)ccc45)c3)C2)cc(OC)c1OC (stereo not drawn),57.6%
4,CC(C)CSc1nc(Nc2ccccc2)c(C#N)c(-c2ccc(F)cc2)n1,3.5% (active)
5,C[C@H]1[C@H](C)CC[C@]2(C(=O)OCCCC[P+](c3ccccc3)(c3ccccc3)c3ccccc3)CC[C@]3(C)C(=CC[C@@H]4[C@@]5(C)CC[C@H](OC(=O)C(Cl)Cl)C(C)(C)[C@@H]5CC[C@]43C)[C@H]12,-83.8% (active)
6,CC(/C=C/c1ccccc1)=N/NC(=O)c1ccncc1,102%
7,O=C(O)c1cn(C2CC2)c2cc(N3CCN(C(=O)CSc4nnc(-c5ccc(Cl)cc5)n4-c4ccccc4)CC3)c(F)cc2c1=O,104%
8,C1=CC2=CC=C3C=CC=C4C(c5nc6c7ccccc7c7ccccc7c6[nH]5)=CC(=C1)C2C34 (stereo not drawn),98.9%
9,Nc1c(C(=O)Nc2ccccc2)sc2nc3c(cc12)CN(C(=O)OCc1ccccc1)CC3,34%
10,Cc1cccc(C)c1NC(=O)CN(CC(C)C)CC(O)COc1ccccc1 (stereo not drawn),111%
11,C=C(C)[C@@H]1CCC=C2CC[C@]3(C)[C@H](CC[C@@H]4[C@@]5(C)CCCNC(C)(C)[C@@H]5CC[C@]43C)[C@H]21,-24.6% (active)
12,COC(=O)/C=C/c1cc(OC(C)=O)c2c(c1)C(C(=O)OC)C(c1ccc(OC(C)=O)c(OC(C)=O)c1)O2 (stereo not drawn),13.8%
13,COc1ccc(-c2[nH]c3ccccc3c2C=C(C#N)C#N)cc1,6.67% (active)
14,COc1ccc(-c2nnc(N3CCN(C(=O)CN4CCN(c5ccccc5)CC4)CC3)nc2-c2ccc(OC)cc2)cc1,14%
15,O=c1[nH]c2ccccc2cc1-c1nc2ccc(Cl)cc2[nH]1,18%
16,O=C(NC[C@H](O)CN1CCc2ccccc2C1)c1cc(NC2COC2)ncn1,97.8%
